Measured values reported in PubChem BioAssay AID624481 (The Scripps Research Institute Molecular Screening Center, 2012).
The source made the active and inactive calls. No stated cut-off is given here; in the data, active means inhibition above about 50%; inactive means the rest.

Each molecule was assayed against Prolyl endopeptidase-like (Mus musculus) (UniProt Q8C167) (assay: mouse PREPL enzyme inhibition by screening hits – biochemical, gel-based competitive ABPP, fluorescence, HTS hits, PREPL inhibitor project (AID 624481)). Conditions: purified mouse PREPL, at 20 µM, hits give high values.
Sequence of Prolyl endopeptidase-like (Mus musculus) (Q8C167 whole entry, looked up): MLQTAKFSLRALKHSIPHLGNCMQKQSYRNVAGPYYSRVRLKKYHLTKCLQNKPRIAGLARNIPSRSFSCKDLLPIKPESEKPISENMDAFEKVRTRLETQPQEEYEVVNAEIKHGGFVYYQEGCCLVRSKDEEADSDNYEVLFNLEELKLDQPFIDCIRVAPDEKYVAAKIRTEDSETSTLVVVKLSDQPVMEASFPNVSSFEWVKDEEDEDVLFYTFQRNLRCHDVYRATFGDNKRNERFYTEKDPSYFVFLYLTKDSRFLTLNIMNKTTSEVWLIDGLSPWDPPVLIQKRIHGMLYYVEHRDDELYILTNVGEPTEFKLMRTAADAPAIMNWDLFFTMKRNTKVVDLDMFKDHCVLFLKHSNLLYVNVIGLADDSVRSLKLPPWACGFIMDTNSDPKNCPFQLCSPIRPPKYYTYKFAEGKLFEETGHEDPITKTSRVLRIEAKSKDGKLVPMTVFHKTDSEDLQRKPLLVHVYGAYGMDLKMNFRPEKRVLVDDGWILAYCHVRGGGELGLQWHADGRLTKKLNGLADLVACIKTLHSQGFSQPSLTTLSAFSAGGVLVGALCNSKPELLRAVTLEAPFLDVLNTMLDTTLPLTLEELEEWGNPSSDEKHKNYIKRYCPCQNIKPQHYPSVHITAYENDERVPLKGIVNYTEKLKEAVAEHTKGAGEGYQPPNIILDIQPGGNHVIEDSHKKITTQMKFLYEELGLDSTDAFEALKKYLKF

SMILES | inhibition
C#CCOCCOCCOCCNc1nc(N2CCN(C(=O)CCCCCCCCCCNC(=O)Cn3cc(CCCCCN)nn3)CC2)nc(N2CCN(C(=O)CCCCCCCCCCNC(=O)[C@H](CO)n3cc(CCCSC)nn3)CC2)n1 | 31% (inactive)
CC1(C)N=C(N)N=C(N)N1c1ccc(Oc2ccc(Cl)cc2)c(Cl)c1 | -35% (inactive)
Oc1sc(C=Nc2ccc(F)cc2)c2ccccc12 | 20% (inactive)
COc1ccc(C=NNc2cc(C)nc3ccc(OC)cc23)c(OC)c1 | 6% (inactive)
C#CCOCCOCCOCCNc1nc(N2CCN(C(=O)[C@H](Cc3ccc(O)cc3)n3cc([C@@H](N)CC(C)C)nn3)CC2)nc(N2CCN(C(=O)[C@H](Cc3cc4ccccc4[nH]3)n3cc([C@@H](N)CC(C)C)nn3)CC2)n1 | -77% (inactive)
O=C(COc1ccccc1Cl)Nc1ccc(N2CCN(C(=O)c3ccccc3)CC2)cc1 | -61% (inactive)
COc1ccc(C)cc1Nc1n[n+](-c2ccccc2)c(-c2ccc(N(C)C)cc2)s1 | -72% (inactive)
Cc1sc2ncnc(NN=Cc3ccccc3O)c2c1C | -89% (inactive)
CCCCN1C(=N)N([C@@H](CN2CCC[C@H]2CN2C(N)=NC[C@@H]2Cc2ccccc2)C(C)C)C[C@H]1Cc1ccccc1 | -44% (inactive)
CSc1ccc2c(c1)N(CCC1CCCCN1C)c1ccccc1S2 (configuration not stated) | -53% (inactive)
COCCn1c(-c2ccc(Br)cc2)csc1=Nc1cccnc1 | 43% (inactive)
COc1ccc2cc1Oc1ccc(cc1)C[C@H]1c3cc(c(OC)cc3CCN1C)Oc1c(O)c(OC)cc3c1[C@H](C2)N(C)CC3 | 0% (inactive)
COc1ccc(NCc2nn(CC(=O)c3ccc(Br)cc3)c3[n+]2CCCCC3)cc1 | -48% (inactive)
CC(C)[C@H](CN1CCC[C@H]1CN1C(N)=NC[C@H]1C(C)C)N1C[C@@H](Cc2ccccc2)N(CCCC2CCCC2)C1=N | 92% (active)
CCC[C@@H](CN1CCC[C@H]1CN1C(N)=NC[C@H]1C(C)C)N1C[C@@H](Cc2ccccc2)N(CCCC2CCCC2)C1=N | -46% (inactive)
CN(C)c1nc(-c2ccccn2)nnc1-c1ccccc1 | -28% (inactive)
O=C(CSc1cccc(C(F)(F)F)c1)Nc1ccc(N2CCOCC2)cc1 | -35% (inactive)
C[N+](C)(CCCCCC[N+](C)(C)CCCN1C(=O)c2cccc3cccc(c23)C1=O)CCCN1C(=O)c2cccc3cccc(c23)C1=O | -29% (inactive)
CN(C)c1ccc(C(CNC(=O)COc2ccc(Cl)cc2)N2CCCC2)cc1 (configuration not stated) | -25% (inactive)

SMILES | inhibition
CN(CC(=O)Nc1ccc(Cl)cc1)C(=O)c1cccc(S(=O)(=O)N2CCN(Cc3ccccc3)CC2)c1 | 1% (inactive)
CCN1/C(=C/c2ccc3ccc(C)cc3[n+]2CC)Sc2ccccc21 | -19% (inactive)
COc1ccc(C2CC(c3cccc(Cl)c3)n3nc(N)nc3N2)cc1 (configuration not stated) | -29% (inactive)
COc1ccc(N2CCN(c3nc4c(c(=O)n(C)c(=O)n4C)n3Cc3ccccc3)CC2)cc1 | -47% (inactive)
CCN(CC)c1ccc2cc(C(N)=O)c(=NNC(=O)c3ccncc3)oc2c1 | -14% (inactive)
CN1Cc2c(N3CCOCC3)nc3sc(C(=O)c4ccccc4)c(N)c3c2CC1(C)C | -32% (inactive)
CC[C@@H](C)[C@@H]1CN([C@@H](CN2CCC[C@H]2CN2C(N)=NC[C@H]2C(C)C)C(C)C)C(=N)N1CCCC1CCCC1 | -53% (inactive)
COc1cc2nc(Nc3ccc(C)c(C)c3)nc(N)c2cc1OC | 0% (inactive)
CC(C)[C@H](CN1CCC[C@H]1CN1C(N)=NC[C@@H]1Cc1ccccc1)N1C[C@@H](Cc2ccccc2)N(CCc2ccc(Cl)c(Cl)c2)C1=N | -75% (inactive)
C#CCOCCOCCOCCNc1nc(N2CCN(C(=O)CCCCCCCCCCNC(=O)[C@H](CCCCN)n3cc(CCO)nn3)CC2)nc(N2CCN(C(=O)CCCCCCCCCCNC(=O)[C@H](CCCCN)n3cc(C[C@@H](C)CC)nn3)CC2)n1 | -141% (inactive)
O=C(C1=C[C@@H](c2ccc(Br)cc2)C[C@@H](OCc2ccc(CO)cc2)O1)N1CCN(Cc2ccccc2)CC1 | -99% (inactive)
CCC(=O)N1CCN(c2ccc(NC(=O)COc3cccc(C)c3C)cc2)CC1 | -49% (inactive)
Cc1cccc(C2CC(c3ccc(F)cc3)Nc3nc(N)nn32)c1 (configuration not stated) | -26% (inactive)
COc1ccc(N2CCN(c3cc(C)nc4ccc(OC)cc34)CC2)cc1 | -69% (inactive)
CCCOc1ccccc1-n1sc2c(c1=S)-c1cc(OC)cc3c1N(C(=O)C3=O)C2(C)C | -26% (inactive)
CC(=O)n1cc([C@@H]2C=C(C(=O)N3CCN(C)CC3)O[C@H](OCc3ccc(CO)cc3)C2)c2ccccc21 | -55% (inactive)
O=C(C1=C[C@@H](c2ccc(C(F)(F)F)cc2)C[C@@H](OCc2ccc(CO)cc2)O1)N1CCN(Cc2ccccc2)CC1 | -76% (inactive)
c1ccc(-c2nc3ccccn3c2NC2CCCC2)nc1 | -69% (inactive)
